Where “and” joins values, the source holds several entries; their conditions need not be identical. Identical values can stand only once. The whole screen tested about 5,500 compounds, of which about 2,000 (36%) were called active. Another 18% or so got no clear call; they are omitted. Rule as the data show it: active = normalized growth mostly below about 0.91 (no sharp cut-off); inconclusive = no clear call, values can overlap the other calls; inactive = mostly above about 0.92. The list shows a part of the results.
Test: chemical genetic growth profiling, strain panel (AID 1159580);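 also: tested at 20 µM; growth read once vehicle control cultures reached saturation at 30 °C; 1 = growth at the plate median or of vehicle wells; lower values mean less growth of the strain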
Conditions: S. cerevisiae deletion strains, growth OD

Measured: normalized growth

COc1ccc(C(=O)c2ccccc2O)c(O)c1
inactive: locus YAL013W, strain DEP1, stronger effect = lower value 0.91 | locus YAL021C, strain ccr4, stronger effect = lower value 0.992 | locus YBR229C, strain ROT2, stronger effect = lower value 0.95 | locus YCL029C, strain bik1, stronger effect = lower value 0.929 | locus YDL005C, strain med2, stronger effect = lower value 0.918 | locus YDL035C, strain GPR1, stronger effect = lower value 0.962 | locus YDL074C, strain BRE1, stronger effect = lower value 0.845 | locus YDL101C, strain DUN1, stronger effect = lower value 0.944 | locus YDL134C, strain PPH21, stronger effect = lower value 0.933 | locus YDL185W, strain tfp1, stronger effect = lower value 0.921 | locus YDR069C, strain doa4, stronger effect = lower value 0.912 | locus YDR101C, strain arx1, stronger effect = lower value 0.949 | locus YDR150W, strain NUM1, stronger effect = lower value 0.961 | locus YDR162C, strain NBP2, stronger effect = lower value 0.926 | locus YEL061C, strain CIN8, stronger effect = lower value 0.952 | locus YER110C, stronger effect = lower value 0.913 | locus YER155C, strain BEM2, stronger effect = lower value 0.949 | locus YER167W, strain BCK2, stronger effect = lower value 0.951 | locus YFR010W, strain ubp6, stronger effect = lower value 0.902 | locus YGL078C, strain dbp3, stronger effect = lower value 0.947 | locus YGL086W, strain mad1, stronger effect = lower value 0.932 | locus YGR078C, strain PAC10, stronger effect = lower value 0.903 | locus YGR229C, strain SMI1, stronger effect = lower value 0.894 | locus YHR030C, strain SLT2, stronger effect = lower value 0.922 and 0.947 | locus YHR079C, strain IRE1 (second series), stronger effect = lower value 0.932 | locus YHR079C, strain IRE1, stronger effect = lower value 0.957 | locus YHR094C, strain hxt1, stronger effect = lower value 0.933 | locus YHR129C, strain ARP1, stronger effect = lower value 0.949 | locus YHR200W, strain rpn10, stronger effect = lower value 0.937 | locus YIL066C, strain RNR3, stronger effect = lower value 0.946 | locus YIL073C, strain SPO22, stronger effect = lower value 0.84 | locus YIL125W, strain kgd1, stronger effect = lower value 0.943 | locus YJL115W, strain asf1, stronger effect = lower value 0.91 | locus YJL134W, strain LCB3, stronger effect = lower value 0.953 | locus YJL168C, strain set2, stronger effect = lower value 0.938 | locus YJL187C, strain SWE1 (second series), stronger effect = lower value 0.896 | locus YJR043C, strain POL32, stronger effect = lower value 0.976
active: locus YAL026C, strain drs2, stronger effect = lower value 0.815 | locus YAL030W, strain snc1, stronger effect = lower value 0.894 | locus YBL061C, strain skt5, stronger effect = lower value 0.818 | locus YBR009C, strain hhf1, stronger effect = lower value 0.806 | locus YBR021W, strain FUR4, stronger effect = lower value 0.817 | locus YBR023C, strain chs3, stronger effect = lower value 0.867 | locus YBR171W, strain sec66, stronger effect = lower value 0.823 | locus YBR231C, strain swc5, stronger effect = lower value 0.887 | locus YBR279W, strain paf1, stronger effect = lower value 0.902 | locus YCL011C, strain gbp2, stronger effect = lower value 0.876 | locus YCL016C, strain dcc1, stronger effect = lower value 0.905 | locus YCL061C, strain MRC1, stronger effect = lower value 0.888 | locus YCL069W, strain vba3, stronger effect = lower value 0.869 | locus YCR088W, strain abp1, stronger effect = lower value 0.888 | locus YDL040C, strain nat1, stronger effect = lower value 0.893 | locus YDL192W, strain arf1, stronger effect = lower value 0.915 | locus YDR001C, strain nth1, stronger effect = lower value 0.888 | locus YDR137W, strain rgp1, stronger effect = lower value 0.43 | locus YDR159W, strain sac3, stronger effect = lower value 0.757 | locus YDR195W, strain ref2 1.2 [resistant] | locus YDR297W, strain sur2, stronger effect = lower value 0.878 | locus YDR318W, strain mcm21, stronger effect = lower value 0.91 | locus YDR334W, strain swr1, stronger effect = lower value 0.89 | locus YDR335W, strain msn5, stronger effect = lower value 0.889 | locus YDR388W, stronger effect = lower value 0.92 | locus YDR392W, strain spt3, stronger effect = lower value 0.417 | locus YDR502C, strain sam2, stronger effect = lower value 0.871 | locus YEL003W, strain gim4, stronger effect = lower value 0.83 | locus YEL037C, strain rad23, stronger effect = lower value 0.874 | locus YEL061C, strain CIN8 (second series), stronger effect = lower value 0.874 | locus YER015W, strain faa2, stronger effect = lower value 0.876 | locus YER016W, strain bim1, stronger effect = lower value 0.883 | locus YER111C, strain swi4, stronger effect = lower value 0.885 | locus YER155C, strain BEM2 (second series), stronger effect = lower value 0.444 | locus YGL167C, strain pmr1, stronger effect = lower value 0.843 | locus YGL173C, strain kem1, stronger effect = lower value 0.817 | locus YGL227W, strain vid30, stronger effect = lower value 0.879 | locus YGL240W, strain doc1, stronger effect = lower value 0.734 | locus YGL248W, strain PDE1, stronger effect = lower value 0.876 | locus YGL253W, strain hxk2, stronger effect = lower value 0.799 | locus YGR135W, strain pre9, stronger effect = lower value 0.822 | locus YGR252W, strain gcn5, stronger effect = lower value 0.751 | locus YHR013C, strain ard1, stronger effect = lower value 0.725 | locus YHR027C, strain rpn1, stronger effect = lower value 0.883 | locus YHR142W, strain chs7, stronger effect = lower value 0.722 | locus YIR030C, strain dcg1, stronger effect = lower value 0.918 | locus YJL092W, strain hpr5, stronger effect = lower value 0.876 | locus YJL095W, strain BCK1 (second series), stronger effect = lower value 0.727 | locus YJL129C, strain trk1, stronger effect = lower value 0.8 | locus YJL154C, strain vps35, stronger effect = lower value 0.884 | locus YJL164C, strain tpk1, stronger effect = lower value 0.798 | locus YJL166W, strain qcr8, stronger effect = lower value 0.881 | locus YJL187C, strain SWE1, stronger effect = lower value 0.88
0.676 (active) and 0.932 (inactive): locus YJL095W, strain BCK1, stronger effect = lower value

— PubChem BioAssay AID1159580 (chemical genetic matrix, 2015)
